Data published in PubChem BioAssay (EPA / NIEHS).
The source made the active and inactive calls. How the source made its calls: active means hit-call score of the fitted dose curve at least 0.9, where 1 is the maximum; inactive means score below 0.9.

Columns and labels:
[1] = CEETOX_H295R_DOC: CeeTox H295R High-throughput Steroidogenesis Assay for DOC (AID 2283439); conditions: actives raise or lower the signal
Method in brief: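 Secreted DOC was quantified from H295R media by HPLC-MS/MS after 48 h chemical exposure following 48 h forskolin (10 uM) prestimulation. Values were fitted in both directions relative to DMSO, the negative control and baseline.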

[2] = CEETOX_H295R_PROG: CeeTox H295R High-throughput Steroidogenesis Assay for Progesterone (PROG) (AID 2283442); conditions: actives raise or lower the signal;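 on AC50: human H295R adrenal cells primed with 10 µM forskolin before dosing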
Method in brief: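 H295R adrenal cells prestimulated 48 h with 10 uM forskolin, then exposed 48 h to test chemical in 0.1% DMSO. Progesterone in medium quantified by HPLC-MS/MS after MTBE extraction; viability checked by MTT in same wells.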

[3] = read-out: Tumor necrosis factor receptor superfamily member 6 (Homo sapiens) (UniProt P25445); test: LTEA_HepaRG_FAS: Life Technologies and Expression Analysis (LTEA) Assay for Fas cell surface death receptor (FAS) using HepaRG (AID 2283447); conditions: mRNA level, 48 h; actives raise or lower the signal
Method in brief: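 Differentiated HepaRG cells in serum-free induction medium were exposed 48 h to 8 half-log concentrations up to 100 uM in 0.5% DMSO, in duplicate. FAS mRNA was measured by qRT-PCR normalised to ACTB, GAPDH and POLR2A; bidirectional fit versus DMSO.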

[4] = read-out: Fatty acid synthase (Homo sapiens) (UniProt P49327); test: LTEA_HepaRG_FASN: Life Technologies and Expression Analysis (LTEA) Assay for Fatty Acid Synthase (FASN) using HepaRG (AID 2283448); conditions: mRNA level, 48 h; actives raise or lower the signal
Method in brief: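 Transcript-level assay: HepaRG liver cells are treated for 48 h across an eight-point range topping at 100 uM, and FASN mRNA, normalized to three housekeeping genes, is compared with DMSO controls in both directions.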

[5] = read-out: Cyclin D2 (CCND2), CCND2 (gene 894); test: LTEA_HepaRG_CCND2: Life Technologies and Expression Analysis (LTEA) Assay for Cyclin D2 (CCND2) using HepaRG (AID 2283449); conditions: mRNA level, 48 h; actives raise or lower the signal;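 further: CCND2 transcript measured by TaqMan qRT-PCR and normalised to three housekeeping genes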
Method in brief: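 Chemicals in 0.5% DMSO, eight half-log concentrations from 100 uM top, were applied in duplicate for 48 h to human HepaRG cells in serum-free induction medium. CCND2 mRNA by TaqMan qRT-PCR, normalised to ACTB/GAPDH/POLR2A; bidirectional fit versus DMSO.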

[6] = read-out: Cyclin Dependent Kinase Inhibitor 1A (CDKN1A), CDKN1A (gene 1026); test: LTEA_HepaRG_CDKN1A: Life Technologies and Expression Analysis (LTEA) Assay for Cyclin Dependent Kinase Inhibitor 1A (CDKN1A) using HepaRG (AID 2283450); conditions: mRNA level, 48 h; actives raise or lower the signal
Method in brief: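 Differentiated HepaRG cells in serum-free induction medium, exposed 48 h in duplicate to eight half-log concentrations up to 100 uM in 0.5% DMSO. mRNA measured by TaqMan qRT-PCR, normalized to ACTB, GAPDH, POLR2A; bidirectional fit versus DMSO.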

[7] = read-out: Cyclin D1 (CCND1), CCND1 (gene 595); test: LTEA_HepaRG_CCND1: Life Technologies and Expression Analysis (LTEA) Assay for Cyclin D1 (CCND1) using HepaRG (AID 2283451); conditions: mRNA level, 48 h; actives raise or lower the signal;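 on AC50: TaqMan qRT-PCR transcript level normalised to ACTB GAPDH and POLR2A housekeeping genes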
Method in brief: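 Differentiated HepaRG cells exposed 48 h in serum-free induction medium to eight half-log concentrations from 100 uM top, 0.5% DMSO, duplicates. CCND1 mRNA measured by Fluidigm TaqMan qRT-PCR, normalised to ACTB, GAPDH, POLR2A; bidirectional fit.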

[8] = read-out: catalase (CAT), CAT (gene 847); test: LTEA_HepaRG_CAT: Life Technologies and Expression Analysis (LTEA) Assay for catalase (CAT) using HepaRG (AID 2283452); conditions: mRNA level, 48 h; actives raise or lower the signal;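 on AC50: TaqMan qRT-PCR signal normalized to ACTB GAPDH and POLR2A housekeeping genes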
Method in brief: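 HepaRG cells in serum-free induction medium, 0.5% DMSO vehicle, exposed 48 h in duplicate over 8 half-log concentrations from 100 uM. CAT mRNA measured by qRT-PCR, normalized to ACTB, GAPDH, POLR2A; bidirectional fit versus DMSO.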

[9] = read-out: flavin-containing dimethylaniline monooxygenases 3 (FMO3), FMO3 (gene 2328); test: LTEA_HepaRG_FMO3: Life Technologies and Expression Analysis (LTEA) Assay for flavin-containing dimethylaniline monooxygenases 3 (FMO3) using HepaRG (AID 2283453); conditions: mRNA level, 48 h; actives raise or lower the signal
Method in brief: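 HepaRG, 48 h exposure, 8-pt half-log series from 100 uM, 0.5% DMSO vehicle, duplicates; FMO3 transcript by Fluidigm TaqMan qRT-PCR, housekeeping-normalized; gain/loss fit vs DMSO.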

[10] = read-out: Cytochrome P450 (CYP1A1), CYP1A1 (gene 1543); test: LTEA_HepaRG_CYP1A1: Life Technologies and Expression Analysis (LTEA) Assay for Cytochrome P450 (CYP1A1) using HepaRG (AID 2283454); conditions: mRNA level, 48 h; actives raise or lower the signal
Method in brief: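 Differentiated human HepaRG cells, after 48 h plating, exposed in duplicate for 48 h in serum-free induction medium to 8 half-log concentrations up to 100 uM in 0.5% DMSO. CYP1A1 mRNA by qRT-PCR, normalized to ACTB/GAPDH/POLR2A; bidirectional fit versus DMSO.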

[11] = read-out: CFLAR gene, CFLAR (gene 8837); test: LTEA_HepaRG_CFLAR: Life Technologies and Expression Analysis (LTEA) Assay for CFLAR gene using HepaRG (AID 2283455); conditions: mRNA level, 48 h; actives raise or lower the signal
Method in brief: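 Differentiated HepaRG cells in serum-free induction medium were exposed 48 h in duplicate to eight half-log concentrations up to 100 uM in 0.5% DMSO; mRNA measured by TaqMan qRT-PCR, normalized to ACTB, GAPDH, POLR2A; bidirectional fitting versus DMSO.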

[12] = read-out: Forkhead box O1 (FOXO1), FOXO1 (gene 2308); test: LTEA_HepaRG_FOXO1: Life Technologies and Expression Analysis (LTEA) Assay for Forkhead box O1 (FOXO1) using HepaRG (AID 2283456); conditions: mRNA level, 48 h; actives raise or lower the signal
Method in brief: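 Differentiated HepaRG cells, in serum-free induction medium with 0.5% DMSO, exposed 48 h in duplicate to 8-point half-log series from 100 uM. FOXO1 mRNA measured by TaqMan qRT-PCR, normalized to ACTB, GAPDH, POLR2A; bidirectional fit versus DMSO.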

[13] = read-out: growth arrest and DNA damage 45 (GADD45A), GADD45A (gene 1647); test: LTEA_HepaRG_GADD45A: Life Technologies and Expression Analysis (LTEA) Assay for growth arrest and DNA damage 45 (GADD45A) using HepaRG (AID 2283458); conditions: mRNA level, 48 h; actives raise or lower the signal
Method in brief: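 Human HepaRG liver cells are treated in duplicate for 48 h with chemicals in 0.5% DMSO, highest concentration 100 uM. Expression is read by qRT-PCR and analyzed in both directions against vehicle.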

[14] = read-out: Forkhead box O3 (FOXO3), FOXO3 (gene 2309); test: LTEA_HepaRG_FOXO3: Life Technologies and Expression Analysis (LTEA) Assay for Forkhead box O3 (FOXO3) using HepaRG (AID 2283459); conditions: mRNA level, 48 h; actives raise or lower the signal
Method in brief: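 Differentiated human HepaRG cells, 48 h post-plating, exposed in duplicate for 48 h in serum-free induction medium; 8-point half-log series from 100 uM in 0.5% DMSO. FOXO3 mRNA by TaqMan qRT-PCR, normalized to ACTB/GAPDH/POLR2A; bidirectional fit versus DMSO.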

[15] = read-out: ABC Transporter (ABCB1), ABCB1 (gene 5243); test: LTEA_HepaRG_ABCB1: Life Technologies and Expression Analysis (LTEA) Assay for ABC Transporter (ABCB1) using HepaRG (AID 2283460); conditions: mRNA level, 48 h; actives raise or lower the signal
Method in brief: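 HepaRG cells exposed in duplicate for 48 h in serum-free induction medium to eight half-log concentrations up to 100 uM in 0.5% DMSO. ABCB1 mRNA quantified by qRT-PCR, normalised to ACTB, GAPDH and POLR2A; fitted bidirectionally versus DMSO.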

[16] = read-out: growth arrest and DNA damage 45 (GADD45B), GADD45B (gene 4616); test: LTEA_HepaRG_GADD45B: Life Technologies and Expression Analysis (LTEA) Assay for growth arrest and DNA damage 45 (GADD45B) using HepaRG (AID 2283461); conditions: mRNA level, 48 h; actives raise or lower the signal
Method in brief: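 Differentiated human HepaRG cells in serum-free induction medium exposed 48 h in duplicate to eight concentrations, top 100 uM, half-log steps, 0.5% DMSO. GADD45B mRNA by TaqMan qRT-PCR, normalized to ACTB, GAPDH, POLR2A; bidirectional fit versus DMSO.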

[17] = read-out: ABC Transporter (ABCC3), ABCC3 (gene 8714); test: LTEA_HepaRG_ABCC3: Life Technologies and Expression Analysis (LTEA) Assay for ABC Transporter (ABCC3) using HepaRG (AID 2283462); conditions: mRNA level, 48 h; actives raise or lower the signal
Method in brief: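 Differentiated human HepaRG cells exposed 48 h in serum-free induction medium, 0.5% DMSO vehicle, 8-point half-log series to 100 uM in duplicate. ABCC3 mRNA by qRT-PCR, normalised to ACTB, GAPDH, POLR2A; bidirectional fit vs DMSO.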

[18] = CEETOX_H295R_ESTRADIOL: CeeTox H295R High-throughput Steroidogenesis Assay for Estradiol (AID 2283440); conditions: actives raise or lower the signal;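 further: estradiol secreted into medium quantified by LC-MS/MS after dansyl derivatisation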
Method in brief: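 H295R cells pre-stimulated 48 h with 10 uM forskolin, then exposed 48 h to chemical in 0.1% DMSO. Medium estradiol quantified by MTBE extraction, dansyl derivatisation and HPLC-MS/MS; bidirectional fit versus DMSO; MTT viability required >/=70%.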

[19] = CEETOX_H295R_ESTRONE: CeeTox H295R High-throughput Steroidogenesis Assay for Estrone (AID 2283441); conditions: actives raise or lower the signal;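 further: estrone secreted into medium measured by LC-MS/MS after dansyl derivatization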
Method in brief: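 H295R cells; 48 h forskolin (10 uM) prestimulation; 48 h compound exposure, 0.1% DMSO final. Medium estrone: MTBE extraction, dansyl derivatization, HPLC-MS/MS. Bidirectional fit vs DMSO.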

[20] = CEETOX_H295R_TESTO: CeeTox H295R High-throughput Steroidogenesis Assay for Testosterone (TESTO) (AID 2283457); conditions: actives raise or lower the signal
Method in brief: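 H295R adrenal cells, passage ≤10, exposed to chemicals for 48 h. Testosterone in medium measured by MTBE extraction and HPLC-MS/MS against a 7-point standard curve. Bidirectional fit versus DMSO; MTT viability checked in the same wells.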

Measured: AC50

Chain of Fatty acid synthase (Homo sapiens) (P49327 whole entry, looked up): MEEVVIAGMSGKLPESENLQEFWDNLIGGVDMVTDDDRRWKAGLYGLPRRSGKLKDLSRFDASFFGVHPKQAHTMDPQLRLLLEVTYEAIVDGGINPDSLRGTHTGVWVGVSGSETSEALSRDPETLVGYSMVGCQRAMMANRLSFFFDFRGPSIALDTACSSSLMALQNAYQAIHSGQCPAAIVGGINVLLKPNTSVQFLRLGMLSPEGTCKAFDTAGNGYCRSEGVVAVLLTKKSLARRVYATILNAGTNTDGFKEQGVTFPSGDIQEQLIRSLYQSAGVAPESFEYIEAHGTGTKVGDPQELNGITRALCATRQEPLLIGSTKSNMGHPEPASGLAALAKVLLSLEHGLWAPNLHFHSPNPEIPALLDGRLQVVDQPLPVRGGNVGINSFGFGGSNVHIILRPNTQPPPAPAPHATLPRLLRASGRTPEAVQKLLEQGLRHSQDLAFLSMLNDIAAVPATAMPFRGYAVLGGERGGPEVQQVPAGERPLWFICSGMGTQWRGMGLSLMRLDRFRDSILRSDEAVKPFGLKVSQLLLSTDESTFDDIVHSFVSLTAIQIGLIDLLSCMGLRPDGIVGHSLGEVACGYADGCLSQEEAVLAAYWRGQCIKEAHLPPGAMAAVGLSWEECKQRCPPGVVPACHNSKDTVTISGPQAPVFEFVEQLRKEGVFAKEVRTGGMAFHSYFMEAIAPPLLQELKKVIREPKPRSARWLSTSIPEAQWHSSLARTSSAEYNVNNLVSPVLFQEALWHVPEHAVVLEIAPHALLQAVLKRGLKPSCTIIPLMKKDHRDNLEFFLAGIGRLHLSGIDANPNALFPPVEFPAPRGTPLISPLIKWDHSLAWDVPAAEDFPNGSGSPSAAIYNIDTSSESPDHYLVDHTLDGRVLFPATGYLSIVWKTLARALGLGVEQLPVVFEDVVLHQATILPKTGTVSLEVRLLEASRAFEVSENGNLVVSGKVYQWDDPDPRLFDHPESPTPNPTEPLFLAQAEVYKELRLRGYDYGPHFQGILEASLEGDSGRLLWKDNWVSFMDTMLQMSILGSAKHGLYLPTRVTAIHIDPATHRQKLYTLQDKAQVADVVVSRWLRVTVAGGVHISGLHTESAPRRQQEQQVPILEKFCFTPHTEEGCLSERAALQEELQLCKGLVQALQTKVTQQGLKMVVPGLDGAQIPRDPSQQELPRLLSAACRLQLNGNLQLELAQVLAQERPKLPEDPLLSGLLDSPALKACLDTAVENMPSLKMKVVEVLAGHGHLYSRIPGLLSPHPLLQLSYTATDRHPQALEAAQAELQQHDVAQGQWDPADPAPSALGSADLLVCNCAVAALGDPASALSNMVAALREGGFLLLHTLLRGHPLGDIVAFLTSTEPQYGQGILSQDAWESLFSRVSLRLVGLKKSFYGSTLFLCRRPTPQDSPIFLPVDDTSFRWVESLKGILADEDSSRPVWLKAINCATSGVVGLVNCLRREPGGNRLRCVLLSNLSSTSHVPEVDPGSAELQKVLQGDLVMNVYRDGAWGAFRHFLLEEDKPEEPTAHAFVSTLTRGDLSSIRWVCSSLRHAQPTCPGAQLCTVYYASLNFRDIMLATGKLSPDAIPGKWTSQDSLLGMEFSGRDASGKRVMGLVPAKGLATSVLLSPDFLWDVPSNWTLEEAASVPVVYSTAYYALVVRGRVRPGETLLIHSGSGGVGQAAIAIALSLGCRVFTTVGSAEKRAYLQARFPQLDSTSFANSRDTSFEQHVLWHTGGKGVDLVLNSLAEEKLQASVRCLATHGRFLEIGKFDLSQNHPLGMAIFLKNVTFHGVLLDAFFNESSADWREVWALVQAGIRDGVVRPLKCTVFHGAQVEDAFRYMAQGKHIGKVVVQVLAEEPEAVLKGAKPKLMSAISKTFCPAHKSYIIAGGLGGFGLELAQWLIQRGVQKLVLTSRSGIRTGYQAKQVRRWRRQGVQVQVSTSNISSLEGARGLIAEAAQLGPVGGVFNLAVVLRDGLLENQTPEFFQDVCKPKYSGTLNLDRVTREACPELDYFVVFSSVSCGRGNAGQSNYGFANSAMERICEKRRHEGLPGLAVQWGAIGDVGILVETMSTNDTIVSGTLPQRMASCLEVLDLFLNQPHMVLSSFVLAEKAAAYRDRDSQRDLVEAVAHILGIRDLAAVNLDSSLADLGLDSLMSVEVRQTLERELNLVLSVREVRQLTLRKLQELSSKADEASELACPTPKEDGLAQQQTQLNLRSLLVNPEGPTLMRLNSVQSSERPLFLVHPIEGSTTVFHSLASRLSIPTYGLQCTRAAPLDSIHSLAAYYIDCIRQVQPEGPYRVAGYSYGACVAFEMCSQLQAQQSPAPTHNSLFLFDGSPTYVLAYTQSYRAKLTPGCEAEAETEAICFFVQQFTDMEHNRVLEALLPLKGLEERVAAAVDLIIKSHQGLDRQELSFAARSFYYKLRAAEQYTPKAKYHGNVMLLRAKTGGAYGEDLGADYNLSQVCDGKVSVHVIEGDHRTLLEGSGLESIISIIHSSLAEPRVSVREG

CC1=CC(=O)CC(C)(C)C1
not listed: [18] | [19] | [20]
inactive: all other assays above

COc1ccc(/C=C/S(=O)(=O)NC(=O)c2ccc(C)cc2Cl)cc1
active: [10] 50 µM
not listed: [12] | [18] | [19] | [20]
inactive: all other assays above

COc1cccc(-c2ccc(/C=C\CN3CCCCCC3)cc2Cl)c1
inactive: [1] | [18] | [19] | [2] | [6] | [11] | [14] | [15]
active: [3] 77.5 µM | [4] 45.2 µM | [7] 72.2 µM | [8] 69.7 µM | [9] 68.8 µM | [10] 45.2 µM | [13] 69 µM | [16] 76.2 µM | [17] 75.9 µM

CCOc1cccc(-n2cc(C(=O)N3CCN(c4cc(C(=O)O)c5ccccc5c4)CC3)nc2-c2ccc(C)cc2)c1
inactive: [1] | [2] | [3] | [5] | [6] | [20] | [16] | [17]
active: [4] 80.5 µM | [7] 82.4 µM | [8] 31.6 µM | [9] 33.1 µM | [10] 12.3 µM | [11] 84 µM | [12] 80.5 µM | [13] 13.4 µM | [14] 77.2 µM | [15] 78.6 µM

CCCCCCCCCCCCCCCO
active: [2] 14.8 µM | [10] 30.8 µM
not listed: [1] | [12] | [18] | [19] | [20]
inactive: all other assays above

COC(=O)c1c(Cl)c(Cl)c(C(=O)OC)c(Cl)c1Cl
active: [1] 50 µM | [18] 27.4 µM | [10] 50 µM
not listed: [5] | [7] | [20]
inactive: all other assays above

Cn1c(=O)cc(Oc2ccc(F)cc2F)c2cnc(NCC(C)(C)O)nc21
active: [10] 11.9 µM
not listed: [7] | [12] | [20]
inactive: all other assays above
